Data published in PubChem BioAssay (EPA / NIEHS).
Where “and” joins values, the source holds several entries; their conditions need not be identical. Identical values can stand only once. The source holds several records for some structures; these can differ, active in one and inactive in another. Calls of active or inactive are those of the source. The calls were made as follows: active = hit-call score of the fitted dose curve at least 0.9, where 1 is the maximum; inactive = score below 0.9.

Legend:
[1] = biological target: CCAAT/enhancer-binding protein beta (Homo sapiens) (UniProt P17676); assay: ATG_C_EBP_CIS: Attagene CIS-FACTORIAL HepG2 Assay for human CCAAT/Enhancer Binding Protein (C/EBP) beta (AID 2282927); conditions: HepG2 Attagene cis-factorial transcription factor reporter; actives raise or lower the signal
Method in brief: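 Following a 24 h incubation with test chemical, transfected HepG2 cells yielded RNA whose reporter transcripts were quantified by RT-PCR and fluorescent capillary electrophoresis, with DMSO serving as baseline for bidirectional fitting.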

[2] = ATG_CMV_CIS: Attagene CIS-FACTORIAL HepG2 Assay for human CMV (Internal Marker) (AID 2282928); conditions: HepG2 CMV promoter reporter, transcription factor profiling; actives raise or lower the signal;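 also: endpoint acts as a background internal control marker rather than a target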
Method in brief: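 Readout: fluorescent reporter cDNA fragments separated by capillary electrophoresis after RT-PCR and HpaI cut. Cells: HepG2 carrying transfected cis-promoter reporter constructs, dosed 24 h. Endpoint serves as background internal-marker control, fit bidirectionally versus DMSO.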

[3] = ATG_DR4_LXR_CIS: Attagene CIS-FACTORIAL HepG2 Assay for human Liver X Receptor (LXR), DR4 submotif (AID 2282929); conditions: HepG2 Attagene DR4 cis-reporter, mRNA transcription; AC50: actives raise or lower the signal unless noted; outcome: actives raise or lower the signal unless noted
Method in brief: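 Measures endogenous transcription factor activity via a DR4-driven reporter transcript in human HepG2 cells. Compounds incubated 24 h; mRNA quantified by RT-PCR and capillary electrophoresis, analysed as gain or loss of signal versus DMSO.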

[4] = ATG_AP_1_CIS: Attagene CIS-FACTORIAL HepG2 Assay for human Activator Protein 1 (AP-1) (AID 2282931); conditions: HepG2 Attagene cis-factorial AP-1 reporter mRNA; actives raise or lower the signal
Method in brief: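 Bidirectional concentration-response fitting against DMSO controls. Underlying signal: reporter mRNA from cis-promoter constructs in transiently transfected HepG2, measured after 24 h by RT-PCR and capillary electrophoresis.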

[5] = ATG_BRE_CIS: Attagene CIS-FACTORIAL HepG2 Assay for human Bone Morphogenetic Protein (BMP) Response Element (BRE) (AID 2282933); conditions: HepG2 BMP response element reporter, Attagene transcription factor profiling; actives raise or lower the signal
Method in brief: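 Multiplexed cis-reporter assay, HepG2, 24 h exposure. mRNA from reporter units quantified via RT-PCR/CE; DMSO baseline; bidirectional curve fit.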

[6] = biological target: Retinoic acid receptor alpha (Homo sapiens) (UniProt P10276); assay: ATG_DR5_RAR_CIS: Attagene CIS-FACTORIAL HepG2 Assay for human Retinoic Acid Receptor Alpha (RARE), DR5 submotif (AID 2282934); conditions: HepG2 Attagene cis-factorial RARE DR5 reporter, mRNA; actives raise or lower the signal;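 as to AC50: reporter responds to endogenous RAR alpha beta and gamma in HepG2 not RARA alone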
Method in brief: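 Endpoint fitted in both directions relative to DMSO as negative control. It reflects DR5 cis-element reporter mRNA induction in transiently transfected HepG2 cells, measured 24 h after dosing through RT-PCR and fluorescent capillary electrophoresis.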

[7] = biological target: Transcription factor E2F1 (Homo sapiens) (UniProt Q01094); assay: ATG_E2F_CIS: Attagene CIS-FACTORIAL HepG2 Assay for human E2F Transcription Factor 1 (AID 2282935); conditions: HepG2 Attagene cis-reporter, E2F reporter RNA transcripts; actives raise or lower the signal
Method in brief: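 First, HepG2 cells were transfected with reporter transcription units. Next, they were dosed for 24 h. Then RNA was isolated, converted to cDNA, PCR-amplified, FAM-labeled, HpaI-digested and analyzed by capillary electrophoresis.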

[8] = ATG_E_Box_CIS: Attagene CIS-FACTORIAL HepG2 Assay for human Enhancer Box (E-box) (AID 2282936); conditions: HepG2 E-box cis-reporter transcription, actives raise or lower the signal
Method in brief: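 Endogenous transcription factor activity was sensed in human HepG2 liver cells through transfected cis-promoter reporter units. After 24 h of dosing, total RNA was reverse-transcribed and reporter cDNA resolved by capillary electrophoresis.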

[9] = ATG_M_61_CIS: Attagene CIS-FACTORIAL HepG2 Assay for M61 Transcription Factor (Internal Marker) (AID 2282937); conditions: HepG2 Attagene CIS-FACTORIAL M61 internal marker reporter; actives raise or lower the signal
Method in brief: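 Fluorescence from labelled cDNA fragments, separated by capillary electrophoresis, quantifies reporter induction. HepG2 cells bearing transiently transfected cis-promoter MRTUs were incubated with test chemical for 24 h; DMSO defined baseline for gain/loss fitting.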

[10] = ATG_EGR_CIS: Attagene CIS-FACTORIAL HepG2 Assay for human Early Growth Response 1 (EGR1) (AID 2282938); conditions: HepG2 Attagene CIS-FACTORIAL EGR reporter mRNA; actives raise or lower the signal
Method in brief: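 Cell-based multiplex transcription assay: HepG2 carrying transfected cis-element reporter units, 24 h chemical treatment. Fluorescence from capillary electrophoresis of RT-PCR products gives mRNA levels; fitting is bidirectional relative to DMSO.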

[11] = ATG_Ets_CIS: Attagene CIS-FACTORIAL HepG2 Assay for human Erythroblast Transformation Specific (ETS) (AID 2282941); conditions: HepG2 ETS cis-reporter transcription; AC50: actives raise or lower the signal unless noted; outcome: actives raise or lower the signal unless noted
Method in brief: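 RT-PCR/capillary electrophoresis fluorescence read-out of reporter mRNA; HepG2 transient multi-reporter transfection; 24 h compound exposure; gain or loss of signal fitted bidirectionally relative to DMSO.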

[12] = biological target: Hepatocyte nuclear factor 3-beta (Homo sapiens) (UniProt Q9Y261); assay: ATG_FoxA2_CIS: Attagene CIS-FACTORIAL HepG2 Assay for human Forkhead box A2 (FOXA2) (AID 2282942); conditions: HepG2 cis-reporter transcription factor activity, 24 h; actives raise or lower the signal
Method in brief: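 In transiently transfected human HepG2 cells, promoter-driven reporter mRNA levels after 24 h chemical exposure are determined via RT-PCR with capillary electrophoresis. DMSO serves as baseline for bidirectional fitting.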

[13] = ATG_FoxO_CIS: Attagene CIS-FACTORIAL HepG2 Assay for human Forkhead box O (FoxO) (AID 2282943); conditions: HepG2 Attagene cis-reporter, FoxO element, mRNA; actives raise or lower the signal
Method in brief: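 Values reflect reporter mRNA induction or loss in HepG2 cells 24 h post-dosing, fitted bidirectionally with DMSO as negative control and baseline. Detection used RT-PCR and fluorescence capillary electrophoresis.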

[14] = ATG_GATA_CIS: Attagene CIS-FACTORIAL HepG2 Assay for human GATA Binding Protein (AID 2282944); conditions: HepG2 GATA cis-element reporter, Attagene multiplex mRNA; actives raise or lower the signal
Method in brief: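 After transfecting HepG2 cells with multiple cis-regulated reporter units, chemicals are dosed for 24 h; isolated RNA undergoes RT-PCR and fluorescent labeling before capillary electrophoresis, with activity expressed against DMSO.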

[15] = ATG_GLI_CIS: Attagene CIS-FACTORIAL HepG2 Assay for human Zinc Finger Protein GLI1 (AID 2282945); conditions: HepG2, Attagene cis-factorial reporter mRNA, GLI element; actives raise or lower the signal
Method in brief: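 HepG2 cells transiently transfected with cis-promoter multiplexed reporter units report endogenous transcription factor activity. After 24 h chemical exposure, reporter mRNA was quantified by RT-PCR, 6-FAM labelling, HpaI digestion and capillary electrophoresis, with bidirectional fitting against DMSO.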

[16] = biological target: Bile acid receptor (Homo sapiens) (UniProt Q96RI1); assay: ATG_IR1_CIS: Attagene CIS-FACTORIAL HepG2 Assay for human Nuclear Receptor Subfamily 1 Group H Member 4 (NR1H4), IR1 submotif (AID 2282946); conditions: IR1 reporter transcription, actives raise or lower the signal
Method in brief: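 Readout: reporter transcript levels by RT-PCR with fluorescent capillary electrophoresis, from HepG2 cells transiently transfected with multiplexed cis-regulated reporters and dosed 24 h. Gain- or loss-of-signal fitted versus DMSO negative control.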

[17] = biological target: Aryl hydrocarbon receptor (Homo sapiens) (UniProt P35869); assay: ATG_Ahr_CIS: Attagene CIS-FACTORIAL HepG2 Assay for human Aryl Hydrocarbon Receptor (Ahr) (AID 2282930); conditions: HepG2 AhR cis-factorial reporter transcription; actives raise or lower the signal
Method in brief: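 Values derive from bidirectional fitting against DMSO negative control. Underlying signal: cis-element reporter mRNA in transiently transfected HepG2, harvested 24 h post-dose and measured by RT-PCR plus capillary electrophoresis.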

[18] = ATG_AP_2_CIS: Attagene CIS-FACTORIAL HepG2 Assay for human Activator Protein 2 (AP-2) (AID 2282932); conditions: HepG2 AP-2 cis-reporter, Attagene transcription factor profiling; AC50: actives raise or lower the signal unless noted; outcome: actives raise or lower the signal unless noted
Method in brief: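 Cells (HepG2) transfected with promoter-driven reporter constructs, treated 24 h. Total RNA reverse-transcribed, reporter cDNA PCR-amplified, FAM-labelled by primer extension, digested, resolved by capillary electrophoresis. Activity fitted both directions versus DMSO.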

[19] = ATG_M_19_CIS: Attagene CIS-FACTORIAL HepG2 Assay for M19 Transcription Factor (Internal Marker) (AID 2282939); conditions: HepG2 Attagene CIS-FACTORIAL M19 internal marker reporter; actives raise or lower the signal
Method in brief: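 Signals come from fluorescence of labelled reporter-specific PCR fragments resolved by capillary electrophoresis, following 24 h treatment of HepG2 cells transfected with cis-promoter reporter units; activity was fitted in both directions relative to DMSO.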

[20] = ATG_ERE_CIS: Attagene CIS-FACTORIAL HepG2 Assay for Estrogen Response Element (ERE) (AID 2282940); conditions: HepG2 ERE cis-reporter, Attagene RNA transcript; actives raise or lower the signal
Method in brief: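 Fluorescence of capillary-separated, FAM-labelled reporter cDNA fragments indicates reporter mRNA levels in HepG2 cells exposed to chemicals for 24 h. Transient transfection with cis-regulated units; data fitted in both directions against DMSO.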

Measured: AC50

Chain of Hepatocyte nuclear factor 3-beta (Homo sapiens) (Q9Y261 whole entry, looked up): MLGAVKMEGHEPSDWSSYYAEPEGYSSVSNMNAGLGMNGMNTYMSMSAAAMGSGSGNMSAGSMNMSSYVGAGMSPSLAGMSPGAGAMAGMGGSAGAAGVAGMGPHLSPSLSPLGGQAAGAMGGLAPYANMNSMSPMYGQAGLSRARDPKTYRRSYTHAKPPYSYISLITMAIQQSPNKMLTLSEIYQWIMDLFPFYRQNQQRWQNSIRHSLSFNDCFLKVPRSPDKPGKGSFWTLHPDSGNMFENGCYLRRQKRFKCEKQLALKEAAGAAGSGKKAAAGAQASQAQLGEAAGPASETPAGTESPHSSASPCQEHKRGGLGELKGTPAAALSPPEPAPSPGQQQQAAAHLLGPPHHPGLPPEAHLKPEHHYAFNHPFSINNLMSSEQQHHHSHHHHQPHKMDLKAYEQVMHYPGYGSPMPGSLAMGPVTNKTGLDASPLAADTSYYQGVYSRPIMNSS
Chain of Bile acid receptor (Homo sapiens) (Q96RI1 whole entry, looked up): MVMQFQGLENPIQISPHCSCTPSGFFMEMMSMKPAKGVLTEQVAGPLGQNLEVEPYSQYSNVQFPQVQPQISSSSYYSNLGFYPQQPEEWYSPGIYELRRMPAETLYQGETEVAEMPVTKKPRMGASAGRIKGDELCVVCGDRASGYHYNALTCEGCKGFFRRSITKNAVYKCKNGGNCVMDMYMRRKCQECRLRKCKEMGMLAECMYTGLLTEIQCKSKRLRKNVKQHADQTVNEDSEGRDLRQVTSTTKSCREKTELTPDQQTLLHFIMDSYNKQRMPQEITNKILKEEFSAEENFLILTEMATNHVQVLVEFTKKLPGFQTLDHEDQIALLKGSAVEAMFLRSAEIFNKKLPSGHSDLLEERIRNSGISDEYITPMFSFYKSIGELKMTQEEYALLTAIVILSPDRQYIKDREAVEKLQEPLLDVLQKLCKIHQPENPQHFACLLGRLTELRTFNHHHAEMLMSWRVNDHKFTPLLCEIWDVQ
Chain of CCAAT/enhancer-binding protein beta (Homo sapiens) (P17676 whole entry, looked up): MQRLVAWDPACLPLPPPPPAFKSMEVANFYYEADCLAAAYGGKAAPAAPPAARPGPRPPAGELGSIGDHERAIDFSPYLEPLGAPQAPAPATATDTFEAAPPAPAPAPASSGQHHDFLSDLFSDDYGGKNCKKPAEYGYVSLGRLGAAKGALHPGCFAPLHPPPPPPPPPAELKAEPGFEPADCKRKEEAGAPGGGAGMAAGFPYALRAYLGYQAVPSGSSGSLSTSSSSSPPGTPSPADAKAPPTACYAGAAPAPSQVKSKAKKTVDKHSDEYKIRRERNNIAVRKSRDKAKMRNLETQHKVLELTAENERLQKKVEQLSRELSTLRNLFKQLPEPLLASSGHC
Chain of Retinoic acid receptor alpha (Homo sapiens) (P10276 whole entry, looked up): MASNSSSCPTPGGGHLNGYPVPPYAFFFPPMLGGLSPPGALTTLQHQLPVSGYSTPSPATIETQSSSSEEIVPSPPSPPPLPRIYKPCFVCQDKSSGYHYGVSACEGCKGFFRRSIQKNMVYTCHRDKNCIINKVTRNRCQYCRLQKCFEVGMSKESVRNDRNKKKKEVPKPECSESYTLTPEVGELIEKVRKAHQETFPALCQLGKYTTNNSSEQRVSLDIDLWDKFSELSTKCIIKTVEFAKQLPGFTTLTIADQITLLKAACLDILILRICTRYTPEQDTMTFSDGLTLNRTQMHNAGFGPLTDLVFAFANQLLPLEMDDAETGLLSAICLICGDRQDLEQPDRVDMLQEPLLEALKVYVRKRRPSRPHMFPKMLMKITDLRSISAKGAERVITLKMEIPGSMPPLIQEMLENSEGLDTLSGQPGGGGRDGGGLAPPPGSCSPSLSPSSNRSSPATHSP
Chain of Aryl hydrocarbon receptor (Homo sapiens) (P35869 whole entry, looked up): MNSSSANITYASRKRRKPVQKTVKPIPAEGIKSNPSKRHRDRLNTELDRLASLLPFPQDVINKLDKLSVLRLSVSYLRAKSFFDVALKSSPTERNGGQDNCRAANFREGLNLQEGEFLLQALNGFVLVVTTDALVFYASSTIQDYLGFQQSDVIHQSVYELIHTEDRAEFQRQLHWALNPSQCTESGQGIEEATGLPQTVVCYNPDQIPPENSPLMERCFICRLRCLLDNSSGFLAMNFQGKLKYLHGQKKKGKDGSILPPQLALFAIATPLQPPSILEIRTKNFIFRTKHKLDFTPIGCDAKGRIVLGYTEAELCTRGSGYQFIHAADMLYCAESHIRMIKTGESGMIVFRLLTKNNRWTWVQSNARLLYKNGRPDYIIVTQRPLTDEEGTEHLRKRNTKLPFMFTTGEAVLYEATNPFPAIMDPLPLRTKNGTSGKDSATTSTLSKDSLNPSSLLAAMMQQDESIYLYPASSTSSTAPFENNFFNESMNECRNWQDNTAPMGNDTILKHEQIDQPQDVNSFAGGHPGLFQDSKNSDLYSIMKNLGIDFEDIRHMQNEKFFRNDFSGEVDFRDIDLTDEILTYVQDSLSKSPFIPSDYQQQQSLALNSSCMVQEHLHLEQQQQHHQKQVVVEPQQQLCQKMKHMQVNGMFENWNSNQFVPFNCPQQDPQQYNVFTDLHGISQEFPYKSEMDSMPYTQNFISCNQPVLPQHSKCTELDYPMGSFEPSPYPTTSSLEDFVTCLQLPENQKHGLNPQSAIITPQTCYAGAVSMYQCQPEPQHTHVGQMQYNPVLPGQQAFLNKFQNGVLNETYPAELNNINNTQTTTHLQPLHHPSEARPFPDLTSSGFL
Chain of Transcription factor E2F1 (Homo sapiens) (Q01094 whole entry, looked up): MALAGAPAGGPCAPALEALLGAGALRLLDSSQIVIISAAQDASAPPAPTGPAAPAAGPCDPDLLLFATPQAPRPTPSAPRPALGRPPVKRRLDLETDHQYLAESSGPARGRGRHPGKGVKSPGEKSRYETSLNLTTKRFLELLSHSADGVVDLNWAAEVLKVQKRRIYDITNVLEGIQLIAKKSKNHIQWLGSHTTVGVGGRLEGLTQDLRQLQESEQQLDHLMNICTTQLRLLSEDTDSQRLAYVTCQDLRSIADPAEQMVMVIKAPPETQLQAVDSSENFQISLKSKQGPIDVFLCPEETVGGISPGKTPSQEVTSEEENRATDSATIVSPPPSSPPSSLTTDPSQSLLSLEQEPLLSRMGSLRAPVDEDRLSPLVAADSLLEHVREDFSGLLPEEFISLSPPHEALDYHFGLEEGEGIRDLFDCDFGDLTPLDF

O=C(NO)c1ccccc1
active: [2] 37.2 µM [middle of 4 runs] | [3] 26.6 µM [middle of 4 runs] | [4] 26.5 µM [middle of 4 runs] | [5] 21 µM [middle of 4 runs] | [6] 13.7 µM [middle of 4 runs] | [8] 27.9 µM [middle of 4 runs] | [16] 10.8 µM and 19.5 µM
inactive: [1] | [7] | [9] | [10] | [11] | [12] | [13] | [14] | [15] | [16]

CC1=CC(=O)c2ccccc2C1=O
active: [17] 1.4 µM | [8] 6.91 µM
not listed: [2] | [6] | [7] | [11] | [13]
inactive: all other assays above

Cc1cccc2c1ccc1ccccc12
active: [20] 10.2 µM
not listed: [2] | [9] | [17]
inactive: all other assays above

CCN(CC)CC
not listed: [7] | [17] | [18]
inactive: all other assays above

C=COC(=O)C(C)(C)CCCCCC
active: [20] 100 µM
not listed: [2] | [17]
inactive: all other assays above

CCCCc1ccc2ccccc2c1S(=O)(=O)O
not listed: [2] | [11] | [14]
inactive: all other assays above

C[N+](C)(CCCNS(=O)(=O)CCC(F)(F)C(F)(F)C(F)(F)C(F)(F)C(F)(F)C(F)(F)F)CC(=O)[O-]
active: [4] 6.57 nM | [20] 0.0122 µM
not listed: [2] | [17]
inactive: all other assays above

Nc1ccc(O)c(C(=O)O)c1
active: [20] 12.3 µM
not listed: [2] | [15] | [19]
inactive: all other assays above
